Source: PubChem BioAssay AID1159580 (chemical genetic matrix, 2015)
In all, about 5,500 compounds went through this assay and about 2,000 (36%) were called active. Roughly 18% stayed inconclusive and do not appear here. No stated cut-off is given here; in the data, active means normalized growth mostly below about 0.91 (no sharp cut-off); inconclusive means no clear call, values can overlap the other calls; inactive means mostly above about 0.92. Some of the results follow.

Test: chemical genetic growth profiling, strain panel (AID 1159580);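 further: tested at 20 µM; growth read once vehicle control cultures reached saturation at 30 °C; 1 = growth at the plate median or of vehicle wells; lower values mean less growth of the strain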
Details: growth OD

Measured: normalized growth

CC(C)(C)NC[C@@H](O)COc1nsnc1N1CCOCC1
inactive: S. cerevisiae deletion strains, locus YJR075W, strain HOC1, active compounds read low 0.995 | S. cerevisiae deletion strains, locus YKL009W, strain mrt4, active compounds read low 1.03 | S. cerevisiae deletion strains, locus YKL068W, active compounds read low 0.989 | S. cerevisiae deletion strains, locus YKL085W, strain MDH1 (second series), active compounds read low 0.983 | S. cerevisiae deletion strains, locus YKL085W, strain MDH1, active compounds read low 0.983 | S. cerevisiae deletion strains, locus YKL160W, strain elf1, active compounds read low 1.01 | S. cerevisiae deletion strains, locus YKR001C, strain vps1, active compounds read low 0.952 | S. cerevisiae deletion strains, locus YKR026C, strain gcn3, active compounds read low 1.02 | S. cerevisiae deletion strains, locus YKR091W, strain srl3, active compounds read low 1.01 | S. cerevisiae deletion strains, locus YLL001W, strain dnm1, active compounds read low 1 | S. cerevisiae deletion strains, locus YLL026W, active compounds read low 1.01 | S. cerevisiae deletion strains, locus YLL041C, strain sdh2, active compounds read low 1.03 | S. cerevisiae deletion strains, locus YLR027C, strain aat2, active compounds read low 1.01 | S. cerevisiae deletion strains, locus YLR039C, strain RIC1, active compounds read low 1.01 | S. cerevisiae deletion strains, locus YLR058C, strain SHM2, active compounds read low 1 | S. cerevisiae deletion strains, locus YLR102C, strain apc9, active compounds read low 0.976 | S. cerevisiae deletion strains, locus YLR113W, strain HOG1, active compounds read low 0.975 | S. cerevisiae deletion strains, locus YLR221C, strain rsa3, active compounds read low 0.995 | S. cerevisiae deletion strains, locus YLR258W, strain gsy2, active compounds read low 1.01 | S. cerevisiae deletion strains, locus YLR262C, strain YPT6 (second series), active compounds read low 1.03 | S. cerevisiae deletion strains, locus YLR262C, strain YPT6, active compounds read low 1.02 | S. cerevisiae deletion strains, locus YLR268W, strain sec22, active compounds read low 0.961 | S. cerevisiae deletion strains, locus YLR320W, strain mms22, active compounds read low 0.997 | S. cerevisiae deletion strains, locus YLR330W, strain CHS5, active compounds read low 0.989 | S. cerevisiae deletion strains, locus YLR342W, strain FKS1 (second series), active compounds read low 0.992 | S. cerevisiae deletion strains, locus YLR342W, strain FKS1, active compounds read low 1 | S. cerevisiae deletion strains, locus YLR357W, strain rsc2, active compounds read low 0.998 | S. cerevisiae deletion strains, locus YLR370C, strain arc18, active compounds read low 1.02 | S. cerevisiae deletion strains, locus YLR371W, strain rom2, active compounds read low 0.977 | S. cerevisiae deletion strains, locus YLR384C, strain iki3, active compounds read low 1.01 | S. cerevisiae deletion strains, locus YLR418C, strain cdc73, active compounds read low 1.03 | S. cerevisiae deletion strains, locus YML016C, strain PPZ1, active compounds read low 0.988 | S. cerevisiae deletion strains, locus YML032C, strain rad52, active compounds read low 1.01 | S. cerevisiae deletion strains, locus YML120C, strain ndi1, active compounds read low 1.02 | S. cerevisiae deletion strains, locus YML124C, strain tub3, active compounds read low 0.988 | S. cerevisiae deletion strains, locus YMR058W, strain fet3, active compounds read low 1 | S. cerevisiae deletion strains, locus YMR078C, strain ctf18, active compounds read low 0.972 | S. cerevisiae deletion strains, locus YMR125W, strain sto1, active compounds read low 1.02 | S. cerevisiae deletion strains, locus YMR129W, active compounds read low 1.02 | S. cerevisiae deletion strains, locus YMR205C, strain PFK2, active compounds read low 1.02 | S. cerevisiae deletion strains, locus YMR223W, strain ubp8, active compounds read low 1.02 | S. cerevisiae deletion strains, locus YMR231W, strain pep5, active compounds read low 1.01 | S. cerevisiae deletion strains, locus YMR263W, strain SAP30, active compounds read low 0.997 | S. cerevisiae deletion strains, locus YMR307W, strain GAS1, active compounds read low 0.921 | S. cerevisiae deletion strains, locus YNL067W, strain RPL9B, active compounds read low 0.999 | S. cerevisiae deletion strains, locus YNL071W, strain lat1, active compounds read low 1.01 | S. cerevisiae deletion strains, locus YNL153C, strain GIM3, active compounds read low 0.988 | S. cerevisiae deletion strains, locus YNL183C, strain NPR1, active compounds read low 0.934 | S. cerevisiae deletion strains, locus YNL209W, strain ssb2, active compounds read low 1.02 | S. cerevisiae deletion strains, locus YNL233W, strain BNI4, active compounds read low 0.973 | S. cerevisiae deletion strains, locus YNL248C, strain rpa49, active compounds read low 1.02 | S. cerevisiae deletion strains, locus YNL250W, strain rad50, active compounds read low 0.969 | S. cerevisiae deletion strains, locus YNL271C, strain bni1, active compounds read low 0.985 | S. cerevisiae deletion strains, locus YNL298W, strain CLA4, active compounds read low 0.993 | S. cerevisiae deletion strains, locus YNL307C, strain MCK1, active compounds read low 0.974 | S. cerevisiae deletion strains, locus YNL322C, strain KRE1 (second series), active compounds read low 1 | S. cerevisiae deletion strains, locus YNL322C, strain KRE1, active compounds read low 0.993 | S. cerevisiae deletion strains, locus YNR049C, strain mso1, active compounds read low 1.01 | S. cerevisiae deletion strains, locus YNR052C, strain pop2, active compounds read low 0.994 | S. cerevisiae deletion strains, locus YOL006C, strain TOP1, active compounds read low 0.993 | S. cerevisiae deletion strains, locus YOL012C, strain htz1 0.711 | S. cerevisiae deletion strains, locus YOL147C, strain pex11, active compounds read low 0.993 | S. cerevisiae deletion strains, locus YOR001W, strain rrp6, active compounds read low 1.02 | S. cerevisiae deletion strains, locus YOR061W, strain CKA2, active compounds read low 1 | S. cerevisiae deletion strains, locus YOR069W, strain VPS5, active compounds read low 0.99 | S. cerevisiae deletion strains, locus YOR070C, strain gyp1, active compounds read low 1.01 | S. cerevisiae deletion strains, locus YOR080W, strain dia2, active compounds read low 1.02 | S. cerevisiae deletion strains, locus YOR083W, strain WHI5, active compounds read low 0.981 | S. cerevisiae deletion strains, locus YOR106W, strain vam3, active compounds read low 1.03 | S. cerevisiae deletion strains, locus YOR136W, strain idh2, active compounds read low 0.988 | S. cerevisiae deletion strains, locus YOR144C, strain elg1, active compounds read low 0.982 | S. cerevisiae deletion strains, locus YOR184W, strain ser1, active compounds read low 0.989 | S. cerevisiae deletion strains, locus YOR231W, strain MKK1, active compounds read low 0.988 | S. cerevisiae deletion strains, locus YOR265W, strain rbl2, active compounds read low 1.02 | S. cerevisiae deletion strains, locus YOR270C, strain vph1, active compounds read low 1.04 | S. cerevisiae deletion strains, locus YOR290C, strain snf2, active compounds read low 1.01 | S. cerevisiae deletion strains, locus YOR316C, strain cot1, active compounds read low 0.978 | S. cerevisiae deletion strains, locus YPL051W, strain arl3, active compounds read low 1.01 | S. cerevisiae deletion strains, locus YPL078C, strain atp4, active compounds read low 1.01 | S. cerevisiae deletion strains, locus YPL106C, strain sse1, active compounds read low 0.994 | S. cerevisiae deletion strains, locus YPL240C, strain hsp82, active compounds read low 1.02 | S. cerevisiae deletion strains, locus YPL241C, strain CIN2, active compounds read low 0.992 | S. cerevisiae deletion strains, locus YPL256C, strain CLN2, active compounds read low 0.984 | S. cerevisiae deletion strains, locus YPR119W, strain clb2, active compounds read low 0.983 | S. cerevisiae deletion strains, locus YPR141C, strain kar3, active compounds read low 0.973 | S. cerevisiae deletion strains, locus YPR163C, strain tif3, active compounds read low 0.982 | S. cerevisiae deletion strains, locus YPR167C, strain met16, active compounds read low 0.989 | S. cerevisiae deletion strains, strain wtn01, active compounds read low 0.943 | S. cerevisiae strains, strain wild type, active compounds read low 0.994
